# Laboratory results reported in publication PMC5700166.
# How the values were obtained:
# Assay in all cases: protein-binding microarray (PBM); PBM: ~300 nM protein, 6 mM HEPES pH 7.8, 80 mM KCl, 0.5 mM EDTA, 0.5 mM EGTA, 6% glycerol, 35 ng/ul poly-dIdC, 1% milk, 1 h, room temperature; Ap Aiptasia and Nv Nematostella (sea anemones) / Co Capsaspora / Aq Amphimedon (sponge) / Dm Drosophila / Hu human; RHD is the Rel homology domain; high values mean tight binding
# Conditions in all cases: dsDNA, one strand shown
# [1] = target: T1, GST-Ap-NF-kB RHD (Exaiptasia pallida (Aiptasia), UniProt A0A913YAJ5 2-422)
# T1 sequence: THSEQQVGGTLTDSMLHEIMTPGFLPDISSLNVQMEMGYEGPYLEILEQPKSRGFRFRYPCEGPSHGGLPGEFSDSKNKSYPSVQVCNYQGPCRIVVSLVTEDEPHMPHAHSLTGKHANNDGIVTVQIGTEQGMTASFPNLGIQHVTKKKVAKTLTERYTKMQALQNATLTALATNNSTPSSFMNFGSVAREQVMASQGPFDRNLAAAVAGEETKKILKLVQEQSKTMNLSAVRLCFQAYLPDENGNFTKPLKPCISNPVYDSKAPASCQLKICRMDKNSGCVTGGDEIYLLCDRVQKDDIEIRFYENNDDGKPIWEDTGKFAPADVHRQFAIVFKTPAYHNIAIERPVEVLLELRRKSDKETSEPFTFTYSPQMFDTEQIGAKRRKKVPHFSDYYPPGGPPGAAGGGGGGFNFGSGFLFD
# [2] = target: T2, GST-Nv-NF-kB (Cys allele) (Nematostella vectensis, UniProt E5G601 2-411)
# T2 sequence: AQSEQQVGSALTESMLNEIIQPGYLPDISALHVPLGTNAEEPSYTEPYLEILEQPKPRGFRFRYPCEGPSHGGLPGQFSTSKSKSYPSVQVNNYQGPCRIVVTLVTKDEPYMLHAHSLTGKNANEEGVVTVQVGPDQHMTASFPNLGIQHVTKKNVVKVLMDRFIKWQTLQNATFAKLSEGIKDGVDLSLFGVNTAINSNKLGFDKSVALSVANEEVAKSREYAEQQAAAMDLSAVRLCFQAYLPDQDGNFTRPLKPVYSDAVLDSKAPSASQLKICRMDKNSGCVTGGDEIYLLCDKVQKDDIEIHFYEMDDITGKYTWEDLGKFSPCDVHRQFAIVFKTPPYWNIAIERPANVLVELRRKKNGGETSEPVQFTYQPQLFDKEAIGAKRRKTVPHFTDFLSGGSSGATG
# [3] = target: T3, GST-Co-NF-kB (Capsaspora owczarzaki, UniProt F1ARL5 200-546)
# T3 sequence: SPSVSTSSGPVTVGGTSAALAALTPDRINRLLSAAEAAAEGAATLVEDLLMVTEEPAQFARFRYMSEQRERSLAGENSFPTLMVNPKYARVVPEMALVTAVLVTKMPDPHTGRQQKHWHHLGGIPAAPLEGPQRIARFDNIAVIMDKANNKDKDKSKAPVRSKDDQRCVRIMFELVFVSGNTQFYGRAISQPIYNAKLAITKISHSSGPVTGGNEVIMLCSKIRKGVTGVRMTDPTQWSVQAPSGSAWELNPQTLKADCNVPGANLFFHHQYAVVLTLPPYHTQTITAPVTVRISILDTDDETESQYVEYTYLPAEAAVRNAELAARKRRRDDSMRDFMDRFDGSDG
# [4] = target: T4, GST-Dm-Relish (Drosophila melanogaster, UniProt Q94527 99-473)
# T4 sequence: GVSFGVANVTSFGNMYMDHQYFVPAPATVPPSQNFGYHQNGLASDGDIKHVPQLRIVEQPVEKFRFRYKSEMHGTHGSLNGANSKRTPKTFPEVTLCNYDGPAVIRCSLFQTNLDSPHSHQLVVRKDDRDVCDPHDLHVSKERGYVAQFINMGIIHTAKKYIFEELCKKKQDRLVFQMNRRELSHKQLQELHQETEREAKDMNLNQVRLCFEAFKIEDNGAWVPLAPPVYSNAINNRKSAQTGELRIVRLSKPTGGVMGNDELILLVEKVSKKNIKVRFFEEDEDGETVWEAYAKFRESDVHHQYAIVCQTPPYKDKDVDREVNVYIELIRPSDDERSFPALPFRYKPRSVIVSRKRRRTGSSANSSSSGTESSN
# [5] = target: T5, GST-Aq-NF-kB (Amphimedon queenslandica, UniProt A9Y5G7 2-389)
# T5 sequence: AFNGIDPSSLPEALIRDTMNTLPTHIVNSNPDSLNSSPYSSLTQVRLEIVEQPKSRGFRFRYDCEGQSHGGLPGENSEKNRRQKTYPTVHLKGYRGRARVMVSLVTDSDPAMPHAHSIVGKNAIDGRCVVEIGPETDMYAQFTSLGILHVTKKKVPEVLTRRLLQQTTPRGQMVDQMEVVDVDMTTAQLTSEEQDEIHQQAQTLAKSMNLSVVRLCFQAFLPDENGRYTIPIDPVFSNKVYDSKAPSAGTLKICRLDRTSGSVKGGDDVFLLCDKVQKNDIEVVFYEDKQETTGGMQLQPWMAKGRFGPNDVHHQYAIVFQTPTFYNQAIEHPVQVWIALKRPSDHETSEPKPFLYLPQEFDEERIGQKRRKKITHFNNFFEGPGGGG
Sequence,binding signal [1] [z-score],binding signal [2] [z-score],binding signal [3] [z-score],binding signal [4] [z-score],binding signal [5] [z-score]
CCGATTAACATCAGGCGATTCCCTGATGTTAATCGGGTCTTGATTCGCTTGACGCTGCTG,1.93,2.99,1.44,2.34,3.88
CCGATTAACATCACGGGAATTTCTGATGTTAATCGGGTCTTGATTCGCTTGACGCTGCTG,5.46,7.5,5.53,5.6,6.28
CCGATTAACATCAGGACGTTCCCTGATGTTAATCGGGTCTTGATTCGCTTGACGCTGCTG,2.27,2.22,1.01,1.51,5.14
CCGATTAACATCAAGGGAATCCCTGATGTTAATCGGGTCTTGATTCGCTTGACGCTGCTG,6.73,6.1,2.83,9.2,6.63
CCGATTAACATCACTGTTTTCCCTGATGTTAATCGGGTCTTGATTCGCTTGACGCTGCTG,2.63,4.15,4.9,1.62,3.31
CCGATTAACATCAGGAGTACCCCTGATGTTAATCGGGTCTTGATTCGCTTGACGCTGCTG,3.01,2.42,2.96,3.64,4.07
CCGATTAACATCAATCTACCCCCTGATGTTAATCGGGTCTTGATTCGCTTGACGCTGCTG,4.86,3.1,7.41,2.3,3.68
CCGATTAACATCAGGGAGGGTAATGATGTTAATCGGGTCTTGATTCGCTTGACGCTGCTG,2.31,2.15,1.71,1.12,2.39
CCGATTAACATCACAACACCCCCTGATGTTAATCGGGTCTTGATTCGCTTGACGCTGCTG,5.03,3.99,3.14,4.4,4.65
CCGATTAACATCAGAGTCCCCCCTGATGTTAATCGGGTCTTGATTCGCTTGACGCTGCTG,5.97,5.02,7.33,5.14,4.89
CCGATTAACATCACGGGGTTCCCTGATGTTAATCGGGTCTTGATTCGCTTGACGCTGCTG,4.82,2.58,2.51,9.28,6.02
CCGATTAACATCAATGGGAAAATTGATGTTAATCGGGTCTTGATTCGCTTGACGCTGCTG,1.56,4.28,3.46,1.25,3.05
CCGATTAACATCACGTCCCCCCCTGATGTTAATCGGGTCTTGATTCGCTTGACGCTGCTG,6.32,4.27,5.34,4.38,4.49
CCGATTAACATCAGGGGTTTTGATGATGTTAATCGGGTCTTGATTCGCTTGACGCTGCTG,3.81,3.46,1.34,5.6,3.25
CCGATTAACATCAAGGGATCCCCTGATGTTAATCGGGTCTTGATTCGCTTGACGCTGCTG,8.25,5.8,4.18,9.18,6.19
CCGATTAACATCAGGGGAAGGGATGATGTTAATCGGGTCTTGATTCGCTTGACGCTGCTG,4.77,4.77,3.96,1.68,3.89
CCGATTAACATCAGGGAATCCTATGATGTTAATCGGGTCTTGATTCGCTTGACGCTGCTG,3.36,4.16,2.52,7.42,4.15
CCGATTAACATCAGGACTACCCCTGATGTTAATCGGGTCTTGATTCGCTTGACGCTGCTG,3.7,3.48,1.83,2.36,6.48
CCGATTAACATCACCCATCCCCCTGATGTTAATCGGGTCTTGATTCGCTTGACGCTGCTG,4.59,3.91,3.26,2.93,3.73
CCGATTAACATCAGGGAACTACCTGATGTTAATCGGGTCTTGATTCGCTTGACGCTGCTG,4.91,4.67,1.23,8.33,6.44
CCGATTAACATCAGGGGTAAAACTGATGTTAATCGGGTCTTGATTCGCTTGACGCTGCTG,2.3,1.97,6.26,1.85,2.73
CCGATTAACATCAAGTCCCCCAATGATGTTAATCGGGTCTTGATTCGCTTGACGCTGCTG,4.26,3.66,3.84,2.8,3.76
CCGATTAACATCAGGGGGTATACTGATGTTAATCGGGTCTTGATTCGCTTGACGCTGCTG,5.81,3.11,4.82,6.38,4.14
CCGATTAACATCACGAGTTTCCCTGATGTTAATCGGGTCTTGATTCGCTTGACGCTGCTG,3.04,4.31,3.63,1.16,3.88
CCGATTAACATCACGGAATACCCTGATGTTAATCGGGTCTTGATTCGCTTGACGCTGCTG,3.79,4.14,1.67,4.64,4.52
CCGATTAACATCACCCAGGGAAATGATGTTAATCGGGTCTTGATTCGCTTGACGCTGCTG,1.54,2.66,2.73,1.46,2.69
CCGATTAACATCAGGATATTCCCTGATGTTAATCGGGTCTTGATTCGCTTGACGCTGCTG,4.67,5.16,3.51,3.37,6.63
